# Bioassay records deposited in PubChem by National Center for Advancing Translational Sciences (NCATS).
# An excerpt weighted towards active compounds, which were near 22% of everything screened.
# Shiga toxin inh: inhibitors of Shiga toxin in Vero cells; Vero cells, Shiga toxin protein synthesis inhibition reporter; inhibition, % at 38.7 µM; 290,000 tested, 9.2% active; AID 2315; in the data active = inhibition mostly above about 28%, no sharp cut-off; inactive = mostly below about 43%; note: 0% is about no effect
# LmPK inh: blocks Leishmania mexicana pyruvate kinase activity. Q27686. purified LmPK, Kinase-Glo ATP luminescence, 1 h. Potency, µM (titrated, usually from 57.5 µM), without a hit: at the top dose activity change, negative = inhibition, hits mostly inhibitors. 290,000 tested, 0.37% active. AID 1721; note: potency is the fitted concentration of half-maximal effect; % is set by controls: 0 for no effect and ±100 for the full control effect
# Target sequence (Q27686 whole entry, looked up): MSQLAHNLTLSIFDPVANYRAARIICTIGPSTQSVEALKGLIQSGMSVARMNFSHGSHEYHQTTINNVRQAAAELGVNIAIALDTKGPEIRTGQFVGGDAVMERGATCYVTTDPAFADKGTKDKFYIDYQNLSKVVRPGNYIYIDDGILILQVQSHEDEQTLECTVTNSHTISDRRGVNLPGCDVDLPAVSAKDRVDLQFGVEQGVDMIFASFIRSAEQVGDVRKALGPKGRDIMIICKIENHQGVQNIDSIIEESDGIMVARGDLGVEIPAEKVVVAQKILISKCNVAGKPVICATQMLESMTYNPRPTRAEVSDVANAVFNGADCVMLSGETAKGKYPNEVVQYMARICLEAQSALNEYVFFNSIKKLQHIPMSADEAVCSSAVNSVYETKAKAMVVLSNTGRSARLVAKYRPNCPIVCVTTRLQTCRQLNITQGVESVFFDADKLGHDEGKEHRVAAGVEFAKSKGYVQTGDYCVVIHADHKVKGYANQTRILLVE
#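 qHTS format; LmPK 0.1 nM; substrates PEP 0.5 mM and ADP 0.1 mM. One-hour room-temperature incubation, then coupled luciferase luminescence; 0.5 nM enzyme wells mark activation.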
# Pf growth 48h: P. falciparum growth inhibition at 48 hours (one generation) | P. falciparum luciferase growth in erythrocytes, 48 h | Potency, µM (titrated, usually from 28.7 µM), for inactives: at the top dose activity change, negative = inhibition, usual class: inhibitors | 310,000 tested, 5.9% active | AID 504832; note: potency is the fitted concentration of half-maximal effect; % is set by controls: 0 for no effect and ±100 for the full control effect
#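 Luciferase-expressing parasites in RBCs, 2% Hct / 0.1% parasitemia final; RPMI 1640 + 0.5% Albumax; 37 C, 5% CO2, one generation; luminescence read-out, lower signal = inhibition.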
# Cycloheximide cs: affects cycloheximide protein synthesis inhibition readout, counter-screen; 300,000 tested, 12% active; cell reporter, cycloheximide protein synthesis inhibition counterscreen; max response, %; in the data active = max response mostly above about 13%, no sharp cut-off; inactive = mostly below about 14%; note: read at 38.3 µM for the half of the compounds with a filed dose; 0% is about no effect
# Pf growth 96h: inhibits malaria parasite growth, 96 h; P. falciparum luciferase reporter growth, 96 h; Potency, µM (doses to about 28.7 µM), for inactives: at the highest dose activity change, negative = inhibition, hits mostly inhibitors; 320,000 tested, 6.9% active; note: potency is the fitted concentration of half-maximal effect; % is set by controls: 0 for no effect and ±100 for the full control effect
#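 Compounds incubated with erythrocytes infected by luciferase-expressing P. falciparum (2% hematocrit, 0.05% parasitemia final) for 96 hours, 37 C in 5% CO2. Growth inhibition scored as decreased luciferase luminescence.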
# Numbers without * were called inactive; i = inactive; ? = inconclusive; / = no result shown; + = active, no number; [ ] = dose if it differs, or a comment. Unless noted, calls come from the whole dose curve; as a rule, active = well fitted inhibition curve with a large enough effect; inconclusive = small, poorly fitted or top-dose-only effect, or another doubt; inactive = no such curve, though single readings can be large or run the other way.
SMILES,Shiga toxin inh,LmPK inh,Pf growth 48h,Cycloheximide cs,Pf growth 96h
O=C(NC(=S)N1CCN(Cc2ccc3c(c2)OCO3)CC1)c1cccc(Br)c1,-7.8,4.8%,?,-1.4,-73.3%
COc1cc(CCC(=O)Nc2cc(Cl)ccc2N2CCN(C)CC2)cc(OC)c1OC,2.6,-1.1%,11.7µM*,3.4,/
COc1ccccc1/C=C1\Oc2cc(OC(=O)N3CCOCC3)ccc2C1=O,-0.2,6.8%,3.6%,2.0,1.3%
CCc1ccc(NC(=O)CCCN2C(=O)C3CC=CCC3C2=O)cc1 (stereo not given),97.2*,-3.1%,-6.6%,72.3*,-3.3%
COC(=O)c1cn(NC(=O)c2ccncc2)c(=O)c2ccccc12,41.0,-5.2%,11.1%,-2.6,5.86µM*
CCC(C(=O)NCc1ccccc1OC)c1ccccc1 (stereo not given),-5.8,7.3%,28.1%,1.1,?
CN(CC(=O)Nc1ccc(Cl)cc1)C(=O)Cc1c(F)cccc1Cl,-6.5,1.7%,-17.3%,-3.7,11.7µM*
CCN1CCN(C(=O)c2cc3cc(Cl)ccc3[nH]2)CC1,24.9,-1.8%,?,1.3,?
CCOC(=O)C1NN=C(C(=O)c2ccc(C)cc2)C1c1ccc(C)cc1 (stereo not given),10.4,-4.1%,?,-1.6,10.4µM*
C[N+]1(CCCCSc2ccc(O)cc2)CCCCC1,-14.0,-4.3%,9.28µM*,7.9,-11.9%
CCCc1nc2oc3c(OC)ncnc3c2c2c1COC(C)(C)C2,-30.5,5.1%,/,7.3,6.57µM*
Cc1ccc(C2=CC(=O)C[C@H](c3ccc(Cl)cc3)C2)cc1,/,/,-7.9%,/,-0.1%
O=C(N/N=C/c1ccc([N+](=O)[O-])o1)c1cn(-c2ccccc2)nc1-c1ccc(Cl)cc1,-11.8,0.6%,4.65µM*,-1.8,?
O=C(COc1ccc(Cl)cc1)NN=C1CCCCCCC1,12.1,-5.9%,-9.3%,-2.6,-11.4%
C/C(CC(=O)NC1CCCC1)=N\NC(=O)Cc1csc(N)n1,6.6,2.8%,9.8%,1.0,6.1%
CC(=O)Nc1ccc2nc(SCC(=O)O)sc2c1,-4.5,-10.8%,22.2%,-1.4,/
CC(C)OCCCNC(=O)c1ccncc1,7.1,-7.7%,8.3%,-4.9,/
CCCn1c(NC(=O)c2ccc(Cl)c(S(=O)(=O)N3CCCC3)c2)nc2ccccc21,-2.0,0.6%,5.86µM*,-1.6,5.22µM*
CCC(CC)C(=O)Oc1c(Sc2ccccc2[N+](=O)[O-])c(C)nn1C(C)(C)C,7.0,-3.3%,9.28µM*,-0.3,?
O=C(CCc1nnc(CCCc2ccccc2)o1)NCCc1ccco1,73.8*,4.2%,20.8%,42.7*,9.28µM*
O=S(=O)(NC1CCCCC1N1CCN(c2cccc(Cl)c2)CC1)c1ccccc1 (stereo not given),-8.4,10.9%,14.7µM*,-4.2,-5.8%
COc1ccccc1OCC(=O)Nc1cc(Cl)ccc1Oc1ccccc1,-6.9,0.2%,-75.9%,-1.5,31.2%
CCOc1ncccc1C(=O)Nc1cc(S(=O)(=O)N2CCCCC2)ccc1Cl,/,/,?,/,0.828µM*
O=C1CC(C(=O)Nc2ccc(Cl)cc2[N+](=O)[O-])C2(CCCCC2)O1 (stereo not given),-1.5,4.3%,-1.6%,-3.9,5.4%
CC(=O)c1ccc(N2CCN(C(=O)c3ccc(-c4ccccc4)cc3)CC2)cc1,7.1,-0.1%,-15.3%,-5.0,?
SMILES,Shiga toxin inh,LmPK inh,Pf growth 48h,Cycloheximide cs,Pf growth 96h
CN(CC(=O)NCCc1ccc(F)cc1)Cc1cccc(Cl)c1,3.8,16.9%,0.0%,8.2,24.3%
Cc1nc(/N=C(\N)NC(=O)c2ccccc2)nc2ccccc12,52.0*,7.3%,16.8%,49.8*,1.6%
Cc1cc2nc(N=C(N)N)nc(C)c2cc1C,-1.5,-0.2%,?,12.0,0.0%
CCOc1ccccc1N(CC(=O)NCCSCc1ccco1)S(=O)(=O)c1ccccc1,-7.4,2.0%,8.28µM*,-0.8,9.8%
CN(C)S(=O)(=O)c1ccc(C(=O)N2CC(=O)Nc3ccc(F)cc3C2c2ccc(F)cc2)cc1 (stereo not given),6.0,2.4%,-3.7%,-3.2,0.0%
COc1ccc(N(CC(=O)NC2CCCC2)C(=O)c2ccc(C)s2)cc1OC,2.5,-12.4%,-11.0%,-2.6,16.2%
COc1ccc(O)c(CN2CCCC(N3CCc4ccccc4C3)C2)c1 (stereo not given),-0.6,-3.5%,11.7µM*,4.8,?
CCC(C)(C(=O)NC1CCCCC1)N(Cc1ccco1)C(=O)CNC(=O)c1ccccc1 (stereo not given),13.5,-6.8%,?,31.1*,12.6%
COc1ccc(C2C(C(=O)N3CCN(c4ccccn4)CC3)CCC(=O)N2c2ccc(OC)cc2)cc1 (stereo not given),6.5,-3.0%,-4.9%,0.5,9.2%
Cc1ccc(NC(=O)CN2C(=O)NC3(CCCCCCC3)C2=O)cc1C,/,/,-10.2%,/,-24.1%
O=C1NC(c2ccccc2)=C(c2ccc3ccccc3n2)C(c2ccncc2)N1 (stereo not given),-1.1,2.5%,-2.6%,-3.3,?
O=C(NCc1ccc2c(c1)OCO2)c1cc(-c2ccccc2Cl)on1,19.1,-1.2%,32.5%,3.6,?
COC(=O)c1ccc(NC(=O)c2cccc(C)c2)cc1,36.8,-5.0%,106.1%,18.9*,?
CC(C)(C)c1cc(C(=O)NN)n(Cc2ccc(F)cc2)n1,8.5,10.3%,?,-4.1,?
COc1ccc(/C=C2\SC(=S)N(CCC(=O)N3CCCCC3CCO)C2=O)cc1 (stereo not given),13.4,0.8%,?,6.9,?
COc1ccc(OCCC(=O)OCC(=O)NCc2ccccc2OC)cc1,/,/,-18.3%,/,3.7%
Cc1ccc(-c2csc3ncnc(N4CCN(C(=O)c5ccccc5)CC4)c23)cc1,-17.2,3.1%,8.28µM*,0.9,/
CCC1=C(OC(=O)N(CC)CC)N2C(=O)OC(=NCC3CC3)[C@]2(Cc2ccccc2)[C@H]2C1=CC[C@H]1C(=O)N(c3ccccc3)C(=O)[C@H]12,-2.8,-0.7%,2.62µM*,-3.9,2.94µM*
COc1cccc(C(=O)NNC(=O)C(=O)Nc2ccc(C)cc2)c1,50.8,-6.3%,20.4%,10.6,-0.6%
Cn1c(SCC(=O)Nc2ccc3nc(SCC(=O)N4CCCC4)sc3c2)nnc1-c1ccccc1,-13.8,-1.8%,9.28µM*,-3.2,3.29µM*
O=C(/C=C/c1ccc2c(c1)OCO2)c1ccc[nH]1,+,?,207.6%,78.7*,275.7%
OCCC1CN(C2CCN(c3ccccc3)CC2)CCN1Cc1ccc(F)c(F)c1 (stereo not given),17.6,0.4%,?,-1.7,28.7%
O=C(O)CCSc1ccccn1,-1.0,-0.4%,51.0%,-2.9,?
Cc1cccc(/C=N\N=C\c2cccc(C)c2)c1,/,4.2%,?,53.1*,7.38µM*
O=C(NCc1nc2ccccc2[nH]1)C1=C[C@H](c2ccccc2)C[C@H](OCCCCO)O1,3.1,2.0%,?,5.0,?
C[C@]12CCC(=O)C=C1C=C[C@@H]1[C@@H]2CC[C@@]2(C)[C@H]1CC[C@@]21CCC(=O)O1,-7.7,2.3%,-21.0%,-2.7,-20.8%
Cc1cccc(C)c1OCC(=O)Nc1cc(Cl)ccc1-n1cncn1,/,/,13.1µM*,/,13.1µM*
Cc1ccccc1OCc1ccc(C(=O)N2CC(C)OC(C)C2)o1 (stereo not given),-11.9,-1.9%,-13.1%,4.4,?
